Results reported in PubChem BioAssay (EPA / NIEHS).
Some compounds were tested as several samples or in several runs, with calls that do not always agree. Activity calls are given as the source filed them. How the source made its calls: active means hit-call score of the fitted dose curve at least 0.9, where 1 is the maximum; inactive means score below 0.9.

Experiment: ATG_Oct_MLP_CIS: Attagene CIS-FACTORIAL HepG2 Assay for human Octamer-Binding Transcription Factor (Oct) (AID 2282993)
Conditions: HepG2 Attagene cis-factorial Oct reporter, mRNA; actives raise or lower the signal
Experimental: ATG_CIS is a cell-based, multiplexed-readout assay that uses HepG2, a human liver cell line, with measurements taken at 24 hours after chemical dosing in a 24-well plate.ATG_Oct_MLP_CIS is one of 52 assay component(s) measured or calculated from the ATG_CIS assay. It is designed to make measurements of mRNA induction, a form of inducible reporter, as detected with fluorescence intensity signals by Reverse transcription polymerase chain reaction (RT-PCR) and Capillary electrophoresis technology.Data from the assay component ATG_Oct_MLP_CIS was analyzed into 1 assay endpoint. This assay endpoint, ATG_Oct_MLP_CIS, was analyzed with bidirectional fitting relative to DMSO as the negative control and baseline of activity. Using a type of inducible reporter, measures of mRNA for gain or loss-of-signal activity can be used to understand the reporter gene at the transcription factor-level as they relate to the gene POU2F1. Furthermore, this assay endpoint can be referred to as a primary readout, because this assay has produced multiple assay endpoints where this one serves a reporter gene function. To generalize the intended target to other relatable targets, this assay endpoint is annotated to the dna binding intended target family, where the subfamily is POU domain protein.
Human liver HepG2 cells are transiently transfected with multiple reporter transcription units (MRTUs) in 6-well plates using FuGene 6 reagent (Roche; 3 ml FuGene/1 mg DNA). The MRTU constructs are regulated by a cis-regulating element (promoter). […] A major difference between the CIS and TRANS system is that in CIS activities of endogenous TFs are measured, whereas the TRANS assay evaluates changes in activities of exogenous, chimeric NR-Gal4 proteins. […] At the end of 24 hour incubation, total RNA was isolated using TriZol reagent (Invitrogen). The isolated RNA is then reverse-transcribed using oligo(dT) primer and Mo-MLV reverse transcriptase (Invitrogen) with DNAse I (Ambion) treatment for 30 min. The one-tenth of the produced cDNA was amplified by PCR using Taq DNA polymerase (Invitrogen) and two reporter sequence-specific primers. The PCR products were fluorescently labeled by primer extension with 6-arboxyfluorescein (6-FAM) 5'-labeled reporter sequence-specific primer (2 min at 95 C, 20 s at 68 C and 10 min at 72 C) and these products were digested with 5U of HpaI (New England Biolabs) for 2h at 37 C. The fragments were purified using Qiaquick PCR columns (Qiagen), analyzed on an ABI 3130xL genetic analyzer (Applied Biosystems) with peak positions identified by using a set of X-rhodamine (ROX)-labeled MapMarker1000 molecular weight standards (BioVentures). The raw capillary electrophoresis data was processed using Attagraph software (Attagene).
In the case of COP(=S)(OC)Oc1ccc(Sc2ccc(OP(=S)(OC)OC)cc2)cc1, the outcome is reported as “inactive”.
For ClC1=C(Cl)[C@]2(Cl)[C@@H]3[C@@H](Cl)[C@@H](Cl)C[C@@H]3[C@@]1(Cl)C2(Cl)Cl, the outcome was “inactive”.
For CCCCC(CC)CO[N+](=O)[O-] (stereo not given), the outcome was “inactive”.
In the case of Oc1c(I)cc(I)cc1I, the AC50 is reported as 34.5 µM (active).
With O=C(c1ccccc1)C(Cl)Cl the AC50 was 25.3 µM (active).
With CC(C)c1cccc(C(C)C)c1O the outcome was “inactive”.
In the case of C=CC#N, the outcome is reported as “inactive”.
In the case of Cc1cc(Cl)ccc1O[C@H](C)C(=O)O, the outcome is reported as “inactive”.
For O=C(O)C(F)(F)C(F)(F)C(F)(F)C(F)(F)C(F)(F)C(F)(F)C(F)(F)C(F)(F)C(F)(F)C(F)(F)F, the outcome was “inactive” and the AC50 was 25 µM (active).
With Oc1cccc2cccnc12 the outcome was “inactive” and the AC50 was 167 µM (active).
For O=[N+]([O-])c1ccc(O)c([N+](=O)[O-])c1, the outcome was “inactive”.
With CCOC(=O)Nc1cccc(OC(=O)Nc2ccccc2)c1 the outcome was “inactive”.
In the case of COc1ccc(C=O)cc1OC, the outcome is reported as “inactive”.
In the case of O=C(Nc1ccc2[nH]ccc2c1)c1cc2cc(F)ccc2n1Cc1cccc(F)c1, the AC50 is reported as 11 µM (active).
With O=C(CCl)CCl the AC50 was 26.1 µM (active).
With OCC(O)CCl (stereo not given) the outcome was “inactive”.
With Nc1ccc(-c2ccc(N)c(Cl)c2)cc1Cl the AC50 was 5.49 µM (active).
With CCOP(OCC)OCC the outcome was “inactive”.
For Cc1ccc2ccccc2c1C, the outcome was “inactive”.
For O=C/C=C/c1ccccc1, the outcome was “inactive”.
With CC(C)(C)CC(C)(C)c1ccc(O)cc1 the outcome was “inactive”.
With CC(C)(C)c1cc(O)ccc1O the AC50 was 129 µM (active).
For CCC(=O)C(CC(C)N(C)C)(c1ccccc1)c1ccccc1 (stereo not given), the outcome was “inactive”.
For CCOP(=S)(OCC)Oc1ccc(S(C)=O)cc1 (stereo not given), the outcome was “inactive”.
For C1CCC(NC2CCCCC2)CC1, the outcome was “inactive”.
For CC1(C)CCC(Cc2ccc(Cl)cc2)C1(O)Cn1cncn1 (stereo not given), the outcome was “inactive”.
In the case of COP(=S)(OC)Oc1ccc(S(=O)(=O)N(C)C)cc1, the outcome is reported as “inactive”.
With CCCCCCCCSC(=O)Oc1cc(Cl)nnc1-c1ccccc1 the outcome was “inactive”.
In the case of COS(=O)(=O)c1ccc(C)cc1, the outcome is reported as “inactive”.
With CCCCCCCCc1ccc(O)cc1 the outcome was “inactive”.
For [O-][Cl+2]([O-])O, the outcome was “inactive”.
For CC(=[OH+])/C=C(/C)[O-].CC(=[OH+])/C=C(/C)[O-].CC(=[OH+])/C=C(/C)[O-].[Fe], the outcome was “inactive”.
With BrCCBr the outcome was “inactive”.
For ClCc1ccccn1, the AC50 was 59.6 µM (active).
With CC1(C)Cc2cccc(O)c2O1 the outcome was “inactive”.
In the case of CN(C)N=O, the outcome is reported as “inactive”.
With CC(C)(OO)c1ccccc1 the outcome was “inactive”.
In the case of Cc1cc(=O)[nH]o1, the outcome is reported as “inactive”.
